Our source for the Potency and outcome values is PubChem BioAssay (NCATS).

Values without a mark were called inactive. Results filed as inconclusive are left out. The source made the active and inactive calls. Unless noted, calls follow the shape of the dose curve; as a rule, active = well fitted curve in the direction sought with a large enough effect; inconclusive = small, poorly fitted or top-dose-only effect, or another doubt; inactive = no such curve, though single readings can be large; an effect the other way counts as inactive or inconclusive.

A short description of experiment [1]: P-glycoprotein substrates identified in KB-8-5-11 adenocarcinoma cell line, qHTS therapeutic library screen (AID 1346987). Also: nearly all actives have a fitted effect of over 65% in size. An outline of the steps: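 P-gp-mediated resistance screen: KB-8-5-11 cells treated 72 h with compounds in dose-response. CellTiter-Glo viability.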
(qHTS replaces the single test concentration by a dilution series.)

The nature of experiment [2]: NS1 protein of Zika virus - qHTS assay to identify small molecule inhibitors in human HEK 293 cells (AID 1347053). Also: nearly all actives have a fitted effect of over 55% in size. An outline of the steps: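 HEK 293 cells, seeded 20 h at 37 C, were pretreated with compound 1 h, then infected with ZIKV MR766 (MOI = 0.5) for 24 h. NS1 was read by TR-FRET with two anti-NS1 antibodies, normalized to uninfected and infected wells.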
Experiment [3] is described as follows: qHTS for Inhibitors of the Functional Ribonucleoprotein Complex (vRNP) of Lassa (LASV) Arenavirus: LASV Primary Screen - GLuc reporter signal (AID 1347082; calls by dose curve; tested in HEK293 reporter line; also: nearly all actives have a fitted effect of over 60% in size).
The nature of experiment [4]: qHTS for Inhibitors of the Functional Ribonucleoprotein Complex (vRNP) of Lassa (LASV) Arenavirus: Viability assay - alamar blue signal for LASV Primary Screen (AID 1347083; calls by dose curve; tested in HEK293 reporter line; also: nearly all actives have a fitted effect of over 80% in size).
The nature of experiment [5]: qHTS for Inhibitors of the Functional Ribonucleoprotein Complex (vRNP) of Lymphocytic Choriomeningitis Arenaviruses (LCMV): Viability assay - alamar blue signal for LCMV Primary Screen (AID 1347085; calls by dose curve; tested in HEK293 reporter line; also: nearly all actives have a fitted effect of over 80% in size).
For experiment [6], the target named is Nucleoprotein (Lymphocytic choriomeningitis virus (strain Armstrong)) (UniProt P09992). The experiment is described as follows: qHTS for Inhibitors of the Functional Ribonucleoprotein Complex (vRNP) of Lymphocytic Choriomeningitis Arenaviruses (LCMV): LCMV Primary Screen - GLuc reporter signal (AID 1347086; calls by dose curve; also: nearly all actives have a fitted effect of over 70% in size).
Nucleoprotein (Lymphocytic choriomeningitis virus (strain Armstrong)), sequence (P09992 whole entry, looked up): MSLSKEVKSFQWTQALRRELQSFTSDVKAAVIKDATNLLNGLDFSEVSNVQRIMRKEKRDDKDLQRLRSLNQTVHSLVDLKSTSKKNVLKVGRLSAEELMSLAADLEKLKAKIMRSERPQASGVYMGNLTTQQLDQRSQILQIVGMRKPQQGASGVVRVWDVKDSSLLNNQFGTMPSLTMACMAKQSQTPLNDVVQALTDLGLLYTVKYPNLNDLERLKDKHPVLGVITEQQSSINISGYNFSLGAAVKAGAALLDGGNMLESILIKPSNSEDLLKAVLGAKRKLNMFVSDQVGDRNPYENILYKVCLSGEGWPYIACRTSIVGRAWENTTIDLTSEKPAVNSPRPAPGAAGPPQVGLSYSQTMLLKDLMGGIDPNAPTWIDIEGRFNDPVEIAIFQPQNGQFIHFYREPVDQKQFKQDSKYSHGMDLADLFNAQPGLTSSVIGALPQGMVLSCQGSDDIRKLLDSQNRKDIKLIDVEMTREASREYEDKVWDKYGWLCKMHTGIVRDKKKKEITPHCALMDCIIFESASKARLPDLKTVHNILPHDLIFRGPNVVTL
Experiment [7] can be described thus: qHTS of pediatric cancer cell lines to identify multiple opportunities for drug repurposing: Primary screen for TC32 cells (AID 1347089). Also: nearly all actives have a fitted effect of over 60% in size. An outline of the steps:
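In the primary qHTS, MIPE compounds were tested at 11 concentrations (0.78 nM to 46 µM) and NPC compounds at 8 (0.59 nM to 46 µM) on TC32 cells for 48 h. CellTiter-Glo luminescence gave viability.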

Experiment [8] is described as follows: qHTS of pediatric cancer cell lines to identify multiple opportunities for drug repurposing: Primary screen for DAOY cells (AID 1347090). Also: nearly all actives have a fitted effect of over 55% in size. The essentials: (§1)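 Eight- or eleven-point concentration series, 48 h treatment at 37 degrees C in growth media; readout CellTiter-Glo luminescence. Potency and efficacy were taken from the concentration-response curves.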

Experiment [9] in a line: qHTS of pediatric cancer cell lines to identify multiple opportunities for drug repurposing: Primary screen for SJ-GBM2 cells (AID 1347091). Also: potency is read from the fitted curve at half-maximal effect. An outline of the steps:
as §1

A short description of experiment [10]: qHTS of pediatric cancer cell lines to identify multiple opportunities for drug repurposing: Primary screen for A673 cells (AID 1347092). Also: nearly all actives have a fitted effect of over 45% in size. The essentials:
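48 h compound exposure, A673, 500-1,000 cells/well, 37 degrees C/5% CO2. MIPE: 11-point, 0.78 nM-46 µM; NPC: 8-point, 0.59 nM-46 µM (final). Readout CellTiter-Glo luminescence after 15 min RT.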

The nature of experiment [11]: P-glycoprotein substrates identified in KB-3-1 adenocarcinoma cell line, qHTS therapeutic library screen (AID 1346986). Also: nearly all actives have a fitted effect of over 60% in size. The following applies: KB-3-1 parental cells viability, CellTiter-Glo, 72 h; at 44.5 µM (top of the series) unless noted. An outline of the steps: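 KB-3-1 parental cells and P-gp-overexpressing KB-8-5-11 (colchicine omitted during assay) plated at 500 cells/well, dosed in dose-response, incubated 72 h at 37 degree C. CellTiter-Glo luminescence read; KB-8-5-11 also tested with tariquidar.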

Experiment [12] has as its target T1, Tyrosine-protein phosphatase non-receptor type substrate 1 (Homo sapiens) + Leukocyte surface antigen CD47 (Homo sapiens) (UniProt P78324+Q08722). As to the kind of experiment: CD47-SIRPalpha protein protein interaction - LANCE assay qHTS validation (AID 1347057; active = well fitted curve in the direction sought with a large enough effect in the signal ratio, with a control signal flat, not every such curve was filed as active; the % refers to the signal ratio). An outline of the steps: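 First, His-tagged CD47 and Eu-labelled anti-His antibody met the compound for 30 min; next, site-specifically biotinylated SIRPalpha was added for 30 min; finally streptavidin-APC was added before reading the TR-FRET ratio.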

The target of experiment [13] is T1, Tyrosine-protein phosphatase non-receptor type substrate 1 (Homo sapiens) + Leukocyte surface antigen CD47 (Homo sapiens). The experiment is described as follows: CD47-SIRPalpha protein protein interaction - HTRF assay qHTS validation (AID 1347058; active = well fitted curve in the direction sought with a large enough effect in the signal ratio, not every such curve was filed as active; the % refers to the signal ratio). The essentials: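 TR-FRET read (Ch1/Ch2 ratio) of soluble extracellular CD47 and Avi-biotinylated SIRPalpha domains in PBS pH 7.4 with 0.05% IGEPAL; 7-point compound titration. Sequential 30 min room-temperature steps; non-biotinylated SIRPalpha as control inhibitor.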

The target is the same in experiment [14]. The experiment is described as follows: CD47-SIRPalpha protein protein interaction - Alpha assay qHTS validation (AID 1347059).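 Also: bead proximity luminescence from CD47 binding SIRPalpha after compound preincubation with SIRPalpha.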 The essentials: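 Soluble extracellular domains: Avi-tag biotinylated SIRPalpha (25 nM) preincubated 30 min RT with compound, then 6His-CD47 (12.5 nM) 30 min; Ni-NTA acceptor and streptavidin donor beads (10 ug/mL) 30 min, AlphaScreen read. PBS pH 7.4, 0.05% IGEPAL.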

Experiment [15] is described as follows: Natriuretic polypeptide receptor (hNpr1) antagonism - Pilot counterscreen GloSensor control cell line (AID 1347045; calls by dose curve). The essentials:
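This counterscreen uses HEK293 cells expressing the GIP/pGS-40F cGMP biosensor. Compound-treated cells are challenged with 50 uM sodium nitroprusside, and the luciferase signal is compared before and after stimulation.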

In experiment [16] the target is Atrial natriuretic peptide receptor 1 (Homo sapiens) (UniProt P16066). The experiment is described as follows: Natriuretic polypeptide receptor (hNpr1) antagonism - Pilot screen (AID 1347049; calls by dose curve;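 also: agonist-evoked cGMP luminescence read 20 min after hNppA addition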). An outline of the steps:
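HEK293 cells co-expressing hNpr1 and the GloSensor pGS-40F cGMP luciferase sensor were preloaded with 2% GloSensor reagent for 2 h. Compounds were added for 30 min at room temperature, then cells were stimulated with 0.1 nM hNppA for 20 min before luminescence readout.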

Experiment [17] deals with Atrial natriuretic peptide receptor 2 (Homo sapiens) (UniProt P20594). The experiment is described as follows: Natriuretic polypeptide receptor (hNpr2) antagonism - Pilot subtype selectivity assay (AID 1347050; calls by dose curve). The essentials:
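cGMP-sensor HEK293/hNpr2 cells; 2% GloSensor reagent 2 h RT; compounds 30 min; baseline luminescence read; 1 nM hNppC agonist 20 min RT; final luminescence read by CCD camera. Antagonism = reduced post-agonist signal.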

Experiment [18] deals with Parathyroid hormone/parathyroid hormone-related peptide receptor (Homo sapiens) (UniProt Q03431). As to the kind of experiment: qHTS for PTHR1 Agonists: Optimization Screen against the NCGC LOPAC library (AID 1347079).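 Also: GloSensor cAMP luminescence in HEK-293 GP2 cells expressing human PTHR1 with IBMX.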 The essentials:
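Compounds were tested across a qHTS titration. PTHR1-expressing GP2 cells report cAMP rises via GloSensor luminescence after 1 hr compound exposure at 37C with IBMX present.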

The nature of experiment [19]: qHTS of pediatric cancer cell lines to identify multiple opportunities for drug repurposing: Primary screen for SK-N-MC cells (AID 1347093). The essentials:
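Metabolically active cells were quantified by ATP-dependent luminescence (CellTiter-Glo, 15 min at room temperature) following 48 h treatment. Cells had been plated at 500-1,000 per well and settled for 5 h beforehand.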

Experiment [20] can be described thus: Identifying Small Molecule Inhibitors of Pancreatic Cancer Stem Cells (A278, Adherent) (AID 1259361).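 Also: viability read after 48 h compound exposure; nearly all actives have a fitted effect of over 35% in size.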 The essentials:
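Luminescent ATP readout (CellTiter-Glo) quantifies surviving cells after a 48 h drug incubation. Normalization uses DMSO wells as no inhibition and media-only wells as full inhibition; bortezomib served as positive control.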

Atrial natriuretic peptide receptor 2 (Homo sapiens), sequence (P20594 whole entry, looked up): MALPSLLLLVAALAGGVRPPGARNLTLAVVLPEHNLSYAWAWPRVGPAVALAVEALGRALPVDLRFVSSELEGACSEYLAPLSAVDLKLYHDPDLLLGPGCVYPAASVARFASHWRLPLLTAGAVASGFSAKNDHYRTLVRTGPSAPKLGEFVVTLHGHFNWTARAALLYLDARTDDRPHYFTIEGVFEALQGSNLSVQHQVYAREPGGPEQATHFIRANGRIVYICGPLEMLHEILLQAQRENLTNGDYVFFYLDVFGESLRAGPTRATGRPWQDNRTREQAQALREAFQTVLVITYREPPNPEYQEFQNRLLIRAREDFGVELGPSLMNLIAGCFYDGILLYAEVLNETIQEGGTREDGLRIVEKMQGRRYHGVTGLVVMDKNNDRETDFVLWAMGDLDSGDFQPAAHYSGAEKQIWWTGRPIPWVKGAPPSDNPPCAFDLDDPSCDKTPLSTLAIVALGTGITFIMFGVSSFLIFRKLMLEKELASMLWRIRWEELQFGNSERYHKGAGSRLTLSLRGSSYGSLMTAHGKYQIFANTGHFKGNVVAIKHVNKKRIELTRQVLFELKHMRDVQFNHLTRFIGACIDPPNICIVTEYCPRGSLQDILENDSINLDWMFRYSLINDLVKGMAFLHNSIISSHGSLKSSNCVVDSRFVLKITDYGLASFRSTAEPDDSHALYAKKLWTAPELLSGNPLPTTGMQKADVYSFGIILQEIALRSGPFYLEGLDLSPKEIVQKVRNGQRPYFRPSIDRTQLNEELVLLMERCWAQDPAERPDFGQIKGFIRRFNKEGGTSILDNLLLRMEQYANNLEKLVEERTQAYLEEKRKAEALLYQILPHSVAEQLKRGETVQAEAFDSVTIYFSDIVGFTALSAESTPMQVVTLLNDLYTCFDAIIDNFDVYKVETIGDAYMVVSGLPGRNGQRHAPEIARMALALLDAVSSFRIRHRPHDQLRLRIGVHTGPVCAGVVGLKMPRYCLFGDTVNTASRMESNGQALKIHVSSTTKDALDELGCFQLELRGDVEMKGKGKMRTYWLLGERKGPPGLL
Atrial natriuretic peptide receptor 1 (Homo sapiens), sequence (P16066 whole entry, looked up): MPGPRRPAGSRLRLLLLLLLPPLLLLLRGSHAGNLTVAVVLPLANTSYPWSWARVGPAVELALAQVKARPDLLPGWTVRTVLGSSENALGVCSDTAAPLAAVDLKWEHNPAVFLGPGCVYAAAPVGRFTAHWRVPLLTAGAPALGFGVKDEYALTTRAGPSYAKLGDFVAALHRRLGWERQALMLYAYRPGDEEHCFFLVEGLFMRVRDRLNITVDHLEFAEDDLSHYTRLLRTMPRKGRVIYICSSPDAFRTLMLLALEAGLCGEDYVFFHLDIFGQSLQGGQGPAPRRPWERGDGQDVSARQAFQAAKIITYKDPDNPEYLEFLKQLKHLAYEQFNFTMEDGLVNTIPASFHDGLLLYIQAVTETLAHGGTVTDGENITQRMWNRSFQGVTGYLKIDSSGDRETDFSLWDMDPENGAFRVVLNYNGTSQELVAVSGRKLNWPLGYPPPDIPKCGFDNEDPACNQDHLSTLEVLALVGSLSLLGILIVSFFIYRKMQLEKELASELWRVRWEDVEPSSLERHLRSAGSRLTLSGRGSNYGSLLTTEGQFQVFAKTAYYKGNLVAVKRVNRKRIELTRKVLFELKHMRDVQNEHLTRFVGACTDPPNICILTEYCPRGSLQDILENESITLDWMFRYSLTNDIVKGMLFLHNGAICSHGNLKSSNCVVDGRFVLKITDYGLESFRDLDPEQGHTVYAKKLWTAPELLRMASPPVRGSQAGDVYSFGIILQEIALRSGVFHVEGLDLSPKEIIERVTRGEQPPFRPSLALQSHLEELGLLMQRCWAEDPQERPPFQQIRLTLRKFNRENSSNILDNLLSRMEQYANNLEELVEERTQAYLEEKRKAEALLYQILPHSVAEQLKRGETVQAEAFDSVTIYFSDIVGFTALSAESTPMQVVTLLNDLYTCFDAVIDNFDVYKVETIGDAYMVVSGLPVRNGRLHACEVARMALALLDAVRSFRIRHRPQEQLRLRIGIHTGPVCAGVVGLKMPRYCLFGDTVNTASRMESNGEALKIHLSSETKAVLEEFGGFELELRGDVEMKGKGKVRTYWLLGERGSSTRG
T1 sequence (P78324 whole entry, looked up): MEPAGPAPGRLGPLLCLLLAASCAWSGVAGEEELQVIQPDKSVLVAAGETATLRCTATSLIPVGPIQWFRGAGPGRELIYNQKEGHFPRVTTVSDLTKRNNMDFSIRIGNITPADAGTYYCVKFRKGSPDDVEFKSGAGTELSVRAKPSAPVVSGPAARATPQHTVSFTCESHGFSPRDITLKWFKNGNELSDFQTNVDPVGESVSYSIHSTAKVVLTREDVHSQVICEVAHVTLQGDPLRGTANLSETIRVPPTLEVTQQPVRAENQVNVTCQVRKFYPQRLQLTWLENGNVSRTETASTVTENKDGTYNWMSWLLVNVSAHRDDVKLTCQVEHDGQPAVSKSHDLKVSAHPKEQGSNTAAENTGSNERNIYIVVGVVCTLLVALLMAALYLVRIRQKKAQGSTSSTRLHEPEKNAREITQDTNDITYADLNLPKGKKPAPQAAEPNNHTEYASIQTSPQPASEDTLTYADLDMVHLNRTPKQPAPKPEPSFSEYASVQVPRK
T1 sequence (Q08722 whole entry, looked up): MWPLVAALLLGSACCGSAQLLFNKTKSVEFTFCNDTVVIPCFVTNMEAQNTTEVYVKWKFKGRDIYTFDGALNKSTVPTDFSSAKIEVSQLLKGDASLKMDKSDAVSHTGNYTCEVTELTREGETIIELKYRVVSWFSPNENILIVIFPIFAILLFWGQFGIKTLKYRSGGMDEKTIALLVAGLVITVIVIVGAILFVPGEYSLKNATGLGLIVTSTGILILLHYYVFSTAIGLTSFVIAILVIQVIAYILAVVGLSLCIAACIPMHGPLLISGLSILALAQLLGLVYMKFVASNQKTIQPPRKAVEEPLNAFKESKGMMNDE
Parathyroid hormone/parathyroid hormone-related peptide receptor (Homo sapiens), sequence (Q03431 whole entry, looked up): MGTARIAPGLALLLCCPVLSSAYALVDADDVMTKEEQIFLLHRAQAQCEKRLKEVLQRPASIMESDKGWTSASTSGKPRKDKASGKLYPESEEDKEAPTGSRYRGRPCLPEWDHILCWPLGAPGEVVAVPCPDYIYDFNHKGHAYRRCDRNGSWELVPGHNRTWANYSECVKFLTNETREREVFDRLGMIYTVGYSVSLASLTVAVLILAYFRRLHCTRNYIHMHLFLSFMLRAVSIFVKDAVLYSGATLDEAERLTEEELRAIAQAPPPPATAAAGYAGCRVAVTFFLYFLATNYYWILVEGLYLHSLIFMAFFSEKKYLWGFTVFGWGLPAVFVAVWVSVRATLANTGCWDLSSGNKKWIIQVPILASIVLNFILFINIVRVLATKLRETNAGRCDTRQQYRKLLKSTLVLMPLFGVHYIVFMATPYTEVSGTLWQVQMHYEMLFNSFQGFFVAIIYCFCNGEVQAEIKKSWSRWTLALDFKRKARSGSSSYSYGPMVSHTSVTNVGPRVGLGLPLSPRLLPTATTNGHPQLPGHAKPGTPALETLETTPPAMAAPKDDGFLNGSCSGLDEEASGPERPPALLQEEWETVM

As for `CCN(CC)CCc1c[nH]c2ccccc12`, the Potency result in experiment [1], in [3], in [4], in [5], in experiment [6] and in experiment [7] was “inactive” throughout. For the same compound, the Potency entry in experiment [8], in experiment [9] and in experiment [10] was “inactive” in each case. Besides, the compound was classed as inactive in experiment [2].
Take `C[C@]12CC[C@@H]3c4ccc(OC(=O)N(CCCl)CCCl)cc4CC[C@H]3[C@@H]1CC[C@@H]2OP(=O)(O)O`: the outcome in experiment [11] and in experiment [2] was inactive. Further, the Potency entry in [1], in experiment [3], in experiment [4], in [5], in experiment [6] and in experiment [7] was “inactive” in each case. The Potency result in experiment [10] is “inactive”. Besides, the Potency in [9] is 16.6 µM (active).
For `Clc1ccc2c(c1)C(c1ccccc1)=NCc1nncn1-2`, the Potency entry in experiment [1] is “inactive”.
In the case of `CCCCCN(C)CCC(O)(P(=O)(O)O)P(=O)(O)O`, the outcome in experiment [11], in experiment [2], in experiment [12], in experiment [13] and in experiment [14] was inactive. Further, the Potency result in experiment [1], in experiment [3], in [4], in [5] and in experiment [6] was “inactive” in each case.
`CCN[C@H](C)Cc1cccc(C(F)(F)F)c1`: the Potency result in [1], in experiment [3], in experiment [4], in experiment [5], in experiment [6] and in experiment [7] was “inactive” throughout. Also, the Potency result in [8], in [9] and in [10] was “inactive” in each case. Besides, the outcome in experiment [2] was inactive.
As to `CNC(C)(C)Cc1ccccc1`, the Potency entry in experiment [1], in experiment [3], in experiment [4], in experiment [5], in experiment [6] and in experiment [7] was “inactive” each time. The Potency entry in experiment [8], in experiment [9] and in experiment [10] was “inactive” throughout. Besides, the compound was called inactive in experiment [2].
For the compound `O=c1[nH]oc2c1CCNC2`, the Potency result in [1], in experiment [3], in [4], in experiment [5], in experiment [6] and in experiment [7] was “inactive” each time. Moreover, the Potency result in [8], in experiment [9], in [10] and in [19] was “inactive” in each case. The result in experiment [15], in experiment [16], in [17], in experiment [2], in experiment [12] and in [13] was inactive. In addition, the outcome in [14] and in [18] was inactive.
As to `NCCc1ccc(O)cc1`, the Potency result in experiment [1], in experiment [3], in experiment [4], in [5], in experiment [6] and in [7] was “inactive” in each case. The Potency entry in [8], in experiment [9] and in [10] was “inactive” each time. Also, the outcome in [15], in [16], in experiment [17], in experiment [2], in experiment [12] and in [13] was inactive. Moreover, the result in experiment [14] and in [18] was inactive.
Regarding `CN1C(=O)CCS(=O)(=O)C1c1ccc(Cl)cc1` (configuration not stated), the Potency result in experiment [1], in [3], in experiment [4], in [5], in experiment [6] and in experiment [7] was “inactive” in each case. The Potency entry in experiment [9], in [10] and in experiment [19] was “inactive” each time. Moreover, the result in [15], in [16], in [17], in experiment [2], in experiment [12] and in experiment [13] was inactive. In addition, the result in experiment [14] and in experiment [18] was inactive.
In the case of `O=P1(N(CCCl)CCCl)NCCCO1` (configuration not stated), the compound was classed as inactive in experiment [20], in [15], in experiment [16], in [17], in experiment [2] and in [12]. Besides, the result in experiment [13], in experiment [14] and in [18] was inactive. Moreover, the Potency result in experiment [1], in experiment [3], in experiment [4], in [5], in experiment [6] and in experiment [7] was “inactive” each time. Also, the Potency entry in experiment [8], in experiment [9], in [10] and in experiment [19] was “inactive” each time.
